# From PubChem
# Sampled rows, rich in hits. Any-hit rate of the full collection: about 7.1%.
# SW480 rerep – A quantitative high throughput screen for small molecules that induce DNA re-replication in SW480 colon adenocarcinoma cells. SW480 DNA re-replication, Hoechst DNA content imaging, 48 h. Potency, µM (titrated, usually from 46.1 µM), without a hit: at the highest dose re-replication activation, hits mostly activators. 340,000 tested, 1.8% active. AID 624297, 2012; further: % of control where 0% means no effect; nearly all actives have a fitted effect of over 55% in size
#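 Cells (250 per well) received 23 nL compound or DMSO by pin tool and were kept 48 hr at 37 C, 5% CO2. Nuclei were then stained with Hoechst for 40 min and scanned for DNA content.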
# A-T KAP1 phos – qHTS Assay for Identifying a Potential Treatment of Ataxia-Telangiectasia. AID 485349, 2010. Potency, µM (highest dose often 57.5 µM), for the others: top-dose activation, most hits filed as activators. F2112 A-T fibroblasts, KAP-1 phosphorylation AlphaLISA; neocarzinostatin DNA damage 30 min before lysis. 320,000 tested, 0.19% active; further: % of control where 0% means no effect; nearly all actives have a fitted effect of over 45% in size
#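 hTERT-immortalized A-T patient fibroblasts (F2112), 500 cells/well in OPTI-MEM, 1% FBS, got compounds for 60 min, then NCS for 30 min at 37C. Lysates were then assayed for phospho-KAP-1 by AlphaLISA (anti-pKAP1 donor, anti-KAP1 acceptor beads), 6 hr at 25C.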
# MCF10A rereplic – A quantitative high throughput screen for small molecules that induce DNA re-replication in MCF 10a normal breast cells; 350,000 tested, 2.9% active; MCF 10A DNA re-replication, Hoechst nuclear intensity, 48 h; AID 624296, 2012; Potency, µM (highest dose often 46.1 µM), inactives show top-dose activity, positive = re-replication, usual class: activators; further: % of control where 0% means no effect; nearly all actives have a fitted effect of over 50% in size
# ELG1 repair inh – qHTS screen for small molecules that inhibit ELG1-dependent DNA repair in human embryonic kidney (HEK293T) cells expressing luciferase-tagged ELG1; HEK293T ELG1-luciferase reporter, luminescence, 16 h; DNA damage induced by 5-fluorouridine; Potency, µM (top dose mostly 46.1 µM), for the others: top-dose activity change, negative = inhibition, usual class: inhibitors; 330,000 tested, 2.3% active; further: on the % scale 0 is the no-effect control and ±100 the full control effect; nearly all actives have a fitted effect of over 55% in size
#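 Overnight (16 hr) co-exposure of 2,000 cells/well to 5-fluorouridine and compound at 37 °C preceded detection. Luciferase was quantified via ONE-Glo luminescence; loss of signal denotes inhibition.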
# ELG1 genotoxic – qHTS screen for small molecules that induce genotoxicity in human embryonic kidney (HEK293T) cells expressing luciferase-tagged ELG1; HEK293T ELG1-luciferase reporter, luminescence, 16 h; Potency, µM (top dose mostly 46 µM), inactives show top-dose activity change, positive = activation, usual class: activators; 330,000 tested, 1.3% active; further: % of control where 0% means no effect; nearly all actives have a fitted effect of over 60% in size
#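 DMSO vehicle served as control against compound-treated ELG1-luciferase HEK293T cells; exposure lasted 16 hr at 37 °C and 5% CO2, followed by ONE-Glo luminescence detection after 30 min.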
# p53 reactivation – qHTS assay for re-activators of p53 using a Luc reporter; H1299 p53-A138V BP100-luciferase reporter, luminescence, 24 h; Potency, µM (doses to about 92.2 µM), inactives show at the highest dose activity change, positive = activation, most hits filed as activators; 320,000 tested, 0.063% active; AID 504706, 2011; further: % of control where 0% means no effect; nearly all actives have a fitted effect of over 45% in size
#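 H1299 (p53-null), stable ts p53-A138V + BP100-Luc; 1000 cells/well, Opti-MEM/10% FBS; cpd 4 pt, 1:5; 24 h, 37 deg C, 5% CO2; detection reagent 10 min RT; luminescence.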
# The depositor's hits bear a star; ? = inconclusive; · = not tested or not shown. The call rests on the fitted dose curve; in most records, active means well fitted curve in the direction sought with a large enough effect; inconclusive means small, poorly fitted or top-dose-only effect, or another doubt; inactive means no such curve, though single readings can be large; an effect the other way counts as inactive or inconclusive. Potency means the concentration at half of the fitted maximal effect.
SMILES,SW480 rerep,A-T KAP1 phos,MCF10A rereplic,ELG1 repair inh,ELG1 genotoxic,p53 reactivation
O=C(O)c1ccccc1C(=O)c1ccc(-c2ccccc2)cc1,-4%,?,-6%,?,5%,?
Cc1c(CN2CCC(n3nccc3NC(=O)C3CC3)CC2)[nH]c2ccccc12,-5%,3%,4%,-5%,-6%,11%
Cc1cc(C)n(C(=O)COc2ccccc2[N+](=O)[O-])n1,-3%,-1%,-2%,?,-3%,16%
O=C(CCN=C1NS(=O)(=O)c2ccccc21)NCc1ccccc1F,-5%,8%,-2%,8%,2%,1%
COc1cc2nc(N3CCNCC3)nc(N)c2cc1OC,?,3%,30%,19%,?,6%
COc1ccc(-c2cnc3c(c2)CCC3(C#N)C#N)cc1,3.3µM*,2%,4.1µM*,4%,5%,3%
CN(C)CC1CCC/C(=C\c2ccc(OC(=O)/C=C/c3ccc(Cl)c(Cl)c3)cc2)C1=O (stereo unspecified),5%,·,-4%,·,·,·
COC(=O)c1[nH]c2ccc(F)cc2c1NC(=O)CCN1CCN(Cc2ccc3c(c2)OCO3)CC1,1%,-2%,2%,-22%,-4%,0%
Cc1ccc(SCC(=O)Nc2cc([N+](=O)[O-])ccc2O)cc1,0%,-3%,17%,?,-6%,8%
CC1CC(C)CN(CCCNC(=O)c2nn(C)c3c2CS(=O)(=O)c2ccccc2-3)C1 (stereo unspecified),?,3%,-2%,-3%,-1%,0%
CCC(C)Sc1cccc(-c2nc3ccc(Cl)cn3c2NCc2ccccc2)c1 (stereo unspecified),27%,20µM*,?,?,-9%,9%
COc1cc(-c2cc(=O)c3ccccc3o2)ccc1O,-10%,-2%,7%,?,15µM*,16%
O=C(Cc1nc2ccccc2[nH]1)c1cccc([N+](=O)[O-])c1,?,-4%,7.3µM*,4.1µM*,-6%,5%
CC(=O)c1c(C)[nH]c(C(=O)OCC(=O)Nc2ccc(Cl)c(S(=O)(=O)N(C)C)c2)c1C,-4%,4%,?,12µM*,-9%,-2%
O=C(Nc1ccc(N2CCOCC2)c(Cl)c1)c1cccnc1,-2%,-9%,-1%,25%,21µM*,?
COc1ccc(N=c2cc(-c3ccc(OC)cc3)oc3ccccc23)cc1,?,0%,13%,23µM*,-4%,1%
CCN(CCn1cccn1)C(=O)c1cccc(OC2CCN(S(C)(=O)=O)CC2)c1,-5%,6%,3%,4%,-3%,?
COc1ccc(-c2noc(CN(C)Cc3ccccc3)n2)c(OC)c1OC,-5%,7%,6%,?,0%,-22%
CN(C(=O)Cn1nc(C(=O)O)c2ccccc2c1=O)C1(C#N)CCCCC1,?,9%,7%,-3%,0%,-1%
COc1ccc2oc(C(=O)OCC(=O)N(C)CC(=O)Nc3ccc(F)cc3)c(C)c2c1,-25%,-2%,-7%,7%,16%,?
COC(=O)Nc1nnc(-c2ccccc2Cl)s1,-1%,6%,-4%,?,23µM*,?
CCCn1c(N)c(C(=O)NS(=O)(=O)c2ccc(C)cc2)c(=O)n(C)c1=O,-25%,2%,2%,10µM*,-16%,-7%
